Values without a mark were called inactive.

The assay relates to Caenorhabditis elegans dauer (daf-2(e1370)). The assay can be described thus: proportion of mobile C. elegans dauer larvae relative to DMSO control (fraction of DMSO control); higher = more viable, less nematicidal, active = 0.63 or less; extreme values may be limits of the assay. The following applies: 60 µM; 5 days; temperature: 20 °C. How it is done:
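DODA library (846 commercial 1,3,4- and 1,2,4-oxadiazole compounds plus commercial nematicide controls) screened at a single dose of 60 µM (0.6% DMSO) in 96-well plates, two biological replicates. Read-outs: C. elegans N2 L1 survival/reproduction score at day 6, 20 °C (0: 0-10 worms, 1: 11-20, 2: 21-50, 3: >50, 4: overgrown/starved). C. elegans daf-2 dauer, D. dipsaci and M. hapla J2 mobility at day 5, 20 °C, and P. penetrans mobility at day 5, 20 °C, each relative to DMSO controls. M. hapla egg hatching at day 12, 25 °C, relative to the mean of 8 DMSO wells on the same plate.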
Regarding `CCNC(=O)c1ccccc1-c1nc(-c2ccccc2)no1`, the “proportion of mobile C. elegans dauer larvae” value (“proportion” below) was 1.
Turning to `Clc1cccc(-c2nc(-c3cccnc3)no2)c1`, the “proportion” value was 1.
With `O=C(c1ccccc1-c1nc(-c2ccccc2Cl)no1)N1CCCCC1`, the “proportion” value was 1.
With `COc1ccc(Cl)cc1-c1noc(COc2ccc(Cl)cc2)n1`, the “proportion” value is 1.
Consider `Cc1ccc(-c2nc(-c3cccnc3)no2)c(C)c1`, for which the “proportion” value was 0.0769 (active).
As for `Clc1ccc(-c2nc(-c3ccccc3Br)no2)cc1`, the “proportion” value is 1.
Then `COc1ccc(Cl)cc1-c1nnc(SCC(=O)Nc2nccs2)o1`, with 1; and `O=C(CSc1nnc(-c2ccco2)o1)c1ccccc1`, with 1; and `COc1ccccc1-c1nnc(SCC(=O)Nc2ccc(Br)cn2)o1`, with 1.
Consider `Brc1ccccc1-c1nc(-c2ccncc2)no1`, for which the “proportion” value is 0.274 (active).
Regarding `Brc1ccc(OCc2nc(-c3cccs3)no2)cc1`, the “proportion” value is 1.
As to `COc1cccc(-c2noc(COc3ccc4ccccc4c3)n2)c1`, the “proportion” value was 1.
Then `COc1ccc(-c2nnc(SCc3cccc(C#N)c3)o2)cc1`, with 1.
As for `CCSc1nnc(-c2ccc(Cl)cc2Cl)o1`, the “proportion” value is 0 (active).
With `Cc1ccccc1-c1noc(-c2ccc(F)cc2)n1` the figure was 1; with `Cc1cc(OCc2nc(-c3cccnc3)no2)c(C)c(C)c1Br`, 1.
`Cc1ccc(-c2noc(COc3ccccc3Cl)n2)cc1`: the “proportion” value was 1.
With `CCc1ccc(NC(=O)CSc2nnc(-c3ccco3)o2)cc1` the figure was 1; with `CCOc1cc(-c2nc(-c3ccc(C)nc3OC)no2)cc(OCC)c1OCC`, 1.
Turning to `O=C(c1ccccc1-c1nc(-c2ccccc2)no1)N1CCCCC1`, the “proportion” value is 1.
In the case of `Clc1ccc(CSc2nnc(-c3ccccc3)o2)cc1Cl`, the “proportion” value was 1.
Then `CCOc1nc(-c2ccccc2)ccc1-c1noc(-c2cccc(OC)c2)n1`, with 1; and `COc1ccc(Cl)cc1-c1noc(-c2ccc(Cl)cc2)n1`, with 1; and `Clc1ccc(OCc2ccccc2)c(-c2nc(-c3cccnc3)no2)c1`, with 1.
As for `O=C(CSc1nnc(-c2ccccc2)o1)NC1CCCCC1`, the “proportion” value is 1.
As for `COc1ccc(C(=O)CSc2nnc(-c3ccccc3)o2)cc1`, the “proportion” value was 1.
Then `Cc1ccc(-c2noc(-c3cccc(C)c3)n2)cc1`, with 0.557 (active); and `c1coc(-c2nc(-c3cccs3)no2)c1`, with 1; and `COc1ccccc1CC(=O)Nc1ccc(-c2noc(-c3ccccc3C)n2)cc1`, with 1.
Then `O=C(Nc1ccccc1-c1nc(-c2cccnc2)no1)c1cc2ccccc2o1`, with 1; and `CCOC(=O)c1c(NC(=O)CSc2nnc(-c3ccc(Cl)cc3)o2)sc(C)c1C`, with 1.
`O=C(CSc1nnc(-c2ccco2)o1)Nc1ccc(Br)cn1`: the “proportion” value was 1.
As for `O=C(CSc1nnc(-c2ccccc2)o1)NCc1ccccc1`, the “proportion” value was 1.
With `CCCOc1ccc(-c2ccc(-c3nc(-c4cccnc4)no3)cc2)cc1`, the “proportion” value is 1.
On to `c1ccc(-c2nnc(SCc3nc4ccccc4[nH]3)o2)cc1`, for which the “proportion” value was 1.
For `Brc1ccc(-c2noc(-c3cccs3)n2)o1`, the “proportion” value was 0.5 (active).
`CCOc1ccccc1-c1nc(-c2ccc(NC(=O)CCc3ccc(OC)cc3)cc2)no1`: the “proportion” value was 1.
Consider `COc1ccc(Cl)cc1NC(=O)CSc1nnc(-c2ccc(C)cc2)o1`, for which the “proportion” value was 1.
For `O=C(CSc1nnc(-c2cccnc2)o1)c1ccc(Br)cc1`, the “proportion” value is 1.
For the compound `COc1nc(-c2ccc(C)cc2)ccc1-c1noc(-c2ccc(F)cc2)n1`, the “proportion” value is 1.

The values are drawn from the supplement of paper PMC11219838.
